Results on 32 compounds are retold here after PubChem BioAssay (NCATS).

Results filed as inconclusive are left out. Where a call stands in place of a potency, no number is given. Calls of active or inactive are those of the source. Calls follow the shape of the dose curve; as a rule, active = well fitted inhibition curve with a large enough effect; inconclusive = small, poorly fitted or top-dose-only effect; inactive = no such curve, though single readings can be large or run the other way.

In the experiment the target is Retinaldehyde dehydrogenase 3 (Homo sapiens) (UniProt P47895). The experiment in a line: qHTS for Inhibitors of the Aldehyde Dehydrogenase Family (ALDH1A3) Primary screen (AID 2061315). The following applies: ALDH inhibition qHTS; series mostly up to 56 µM. On the technique in general: qHTS replaces the single test concentration by a dilution series.
`O=C(O)c1ccnc2cc(C(OCCN3CCCCC3)c3ccccc3Cl)[nH]c12` (configuration not stated): the Potency result is “inactive”.

Turning to `CC(C)[C@H]1OC(=O)[C@H](Cc2ccccc2)N(C)C(=O)[C@@H](C(C)C)OC(=O)[C@H](Cc2ccccc2)N(C)C(=O)[C@@H](C(C)C)OC(=O)[C@H](Cc2ccccc2)N(C)C1=O`, the Potency result was “inactive”.

In the case of `Cc1nn2c(=O)cc(N3CCNCC3)nc2s1`, the Potency result was “inactive”.

In the case of `CC[C@H]1C2CC3[C@@H]4N(C)c5ccccc5[C@]45C[C@@H]([C@H]2[C@H]5O)N3[C@H]1O`, the Potency entry is “inactive”.

`S=P(c1ccccc1)(c1ccccc1)c1cnc2ccccn12`: the Potency entry was “inactive”.

Regarding `CC[C@H]1C[C@H]2[C@@H]3CCC4=CC(=O)CC[C@@H]4[C@H]3CC[C@]2(C)[C@H]1O`, the Potency result was “inactive”.

Turning to `CCCc1ccc(NC(=O)c2ccc3c(c2)NC(=O)CS3)cc1`, the Potency result is “inactive”.

Consider `C[C@H]1C/C=C/[C@H]2[C@@H]3O[C@]3(C)[C@@H](C)[C@H]3[C@H](Cc4ccccc4)NC(=O)[C@]32OC(=O)O/C=C/[C@@](C)(O)C1=O`, for which the Potency result is “inactive”.

`Oc1cccc2cc(N3CCNCC3)cnc12`: the Potency result was “inactive”.

As for `COC1CCCC(C)OC(=O)Cc2cc(O)cc(O)c2C(=O)C1` (configuration not stated), the Potency result was “inactive”.

As to `O=C(Nc1ncc(Cc2ccc(C(F)(F)F)cc2)s1)c1cnc(-c2ccccc2)o1`, the Potency entry was “inactive”.

In the case of `Cc1c(P(=S)(c2ccccc2)c2ccccc2)c2ccccc2n1C`, the Potency result was “inactive”.

In the case of `CCOc1ccc(CCNC(=O)c2cc3ccccc3n2CCN2CCOCC2)cc1OCC`, the Potency entry was “inactive”.

`C=C1[C@@H](C)C2[C@H](Cc3ccccc3)NC(=O)[C@@]23C(/C=C/C[C@H](C)C[C@@](C)(O)/C=C/[C@@H]3OC(C)=O)[C@@H]1O` (some centres not stated): the Potency entry was “inactive”.

With `Cc1cccc2nc(NC3=NC(c4[nH]ncc4Cl)C4=C(CCCC4=O)N3)oc12` (configuration not stated), the Potency entry is “inactive”.

Take `C[C@@H]1O[C@@H](O[C@H]2CC[C@@]3(C)C(CC[C@@H]4C3CC[C@]3(C)[C@@H](C5=CC(=O)OC5)CC[C@]43O)C2)[C@H](O[C@@H]2O[C@H](CO)[C@@H](O)[C@H](O)[C@H]2O)[C@H](O)[C@H]1O` (some centres not stated): the Potency result was “inactive”.

For the compound `CCOc1ccc(CCNC(=O)c2ccc(Oc3ccccc3)cc2)cc1OCC`, the Potency result is “inactive”.

With `C=C(CO)C(=O)O[C@H]1CC(=C)[C@@H]2C[C@H](O)C(=C)[C@@H]2[C@H]2OC(=O)C(=C)[C@@H]21`, the Potency result is “inactive”.

Take `COC1CC(O[C@H]2CC[C@]3(C=O)C4CC[C@]5(C)[C@@H](C6=CC(=O)OC6)CC[C@]5(O)[C@@H]4CC[C@]3(O)C2)OC(C)C1O[C@@H]1O[C@H](CO)[C@@H](O)[C@H](O)[C@H]1O` (some centres not stated): the Potency entry was “inactive”.

In the case of `CCOc1ccc(CCNC(=O)c2cc3sccc3n2CCN(C)C)cc1OCC`, the Potency entry was “inactive”.

With `Cc1nnc2n1-c1sc(CCc3ccc(CC(C)C)cc3)cc1C(c1ccccc1Cl)=NC2C` (configuration not stated), the Potency result is “inactive”.

As to `C/C=C(\C)C(=O)O[C@@H]1[C@@H](C)[C@]2(O)C3C=C(C)C(=O)[C@@]3(O)CC(CO)=C[C@H]2C2C(C)(C)[C@@]21OC(=O)C(C)CC` (some centres not stated), the Potency entry was “inactive”.

As to `CCOc1ccc(CCNC(=O)c2cc3sccc3n2Cc2ccc(F)cc2F)cc1OCC`, the Potency entry was “inactive”.

Turning to `Cc1ccccc1[C@@H](C(=O)NC1CCCCC1)N(C(=O)Cn1ccnc1C)c1cccc(F)c1`, the Potency entry was “inactive”.

Turning to `C[C@H]1O[C@@H](O[C@H]2C[C@@H](O)[C@]3(CO)C4C(CC[C@]3(O)C2)[C@@]2(O)CC[C@H](C3=CC(=O)OC3)[C@@]2(C)C[C@H]4O)[C@@H](O)[C@@H](O)[C@H]1O` (some centres not stated), the Potency entry is “inactive”.

Regarding `O=S(=O)(Nc1ccccc1)c1ccc(NCc2ccc(Br)cc2O)cc1`, the Potency result is “inactive”.

Turning to `CN1Cc2c(ccc3c2OCO3)[C@@H]2[C@H]1c1cc3c(cc1C[C@@H]2O)OCO3`, the Potency result is “inactive”.

For the compound `O=C(Nc1ncc(Cc2ccc(C(F)(F)F)cc2)s1)c1cn(-c2ccccc2)cn1`, the Potency result is “inactive”.

`COC(=O)C12C(=O)C(C)(O)C(=O)C1(C)C(C)=CC1C3(C=O)CCC(OC(C)=O)C(C)(C)C3CCC12C` (configuration not stated): the Potency entry was “inactive”.

`COc1cccc(CNc2ccc(C(=O)Nc3nccs3)cc2)c1O`: the Potency result is “inactive”.

For the compound `CO[C@H]1[C@H](O)[C@H](O[C@H]2CC[C@]3(C)C4CC[C@]5(C)[C@H](C6=CC(=O)OC6)CC[C@]5(O)C4CC[C@@H]3C2)O[C@@H](C)[C@@H]1O` (some centres not stated), the Potency entry was “inactive”.

With `C[C@@H]1[C@H](O)[C@@H](C)/C=C/C=C/CC/C=C/C=C/C=C/C=C/[C@H](O[C@H]2O[C@@H](C)[C@H](O)[C@@H](N)[C@H]2O)C[C@@H]2O[C@](O)(C[C@@H](O)[C@H](O)CC[C@@H](O)C[C@@H](O)C[C@@H](O)CC(=O)O[C@H]1C)C[C@H](O)[C@H]2C(=O)O`, the Potency result was “inactive”.
